Most compounds without a hit are left out; they make up all but 0.9% or so of the library.
Texas Red fluor: Texas Red region autofluorescence. Compound fluorescence, Texas Red channel, 547/618 nm; active compounds read high. max dye-equivalent concentration, M. 0.06% of 59,000 active. AID 587; in the data active means max dye-equivalent concentration above about 10 nM; inconclusive means between about 1.1 nM and that limit
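qHTS profiling of intrinsic compound fluorescence; 100 mM Tris pH 8.0; 15 min RT; ex 547 / em 618 nm; response expressed as Texas Red dye-equivalent concentration from six-point plate standard.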
Resorufin fluor: resorufin region autofluorescence. max dye-equivalent concentration, M. 0.04% of 59,000 active. Compound fluorescence, resorufin region 547/598 nm, buffer; active compounds read high. AID 588
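Compounds in 100 mM Tris, pH 8.0, incubated 15 min at room temperature, then fluorescence read at 547 nm excitation/598 nm emission. Signal converted to dye-equivalent concentration via an on-plate six-point resorufin standard curve, per compound concentration.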
Fluorescein autfl: compound fluoresces in the fluorescein spectral region; Compound autofluorescence, 480/540 nm, fluorescein-equivalent; active compounds read high; max fluorescein-equivalent concentration, M; 0.91% of 59,000 active; AID 593; in the data active means max fluorescein-equivalent concentration above about 10 nM; inconclusive means between about 1.1 nM and that limit
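Read-out is intrinsic compound fluorescence at 480/540 nm (excitation/emission), expressed as dye-equivalent concentration using a fluorescein standard series run on every plate. Compounds sat 15 min at room temperature in 100 mM Tris, pH 8.0.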
A488 fluor: A488 region autofluorescence; max dye equivalency, M; compound autofluorescence, A488 spectral region, dye equivalency; Compound Type: qHTS ECL - MLSMR; 0.1% of 59,000 active
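Readout is A488 dye-equivalent concentration, calibrated by a per-plate six-point Alexa 488 series. Compounds in 100 mM Tris buffer pH 8.0 were incubated 15 min at room temperature. Plates were imaged using 480 nm excitation/540 nm emission filters.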
A647 autofl: compound autofluorescence in A647 spectral region; Compound fluorescence, A647 channel (570/671 nm), Tris buffer; max dye-equivalent concentration, M; 59,000 tested, under 10 active; AID 592
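Spectral profiling of library compounds in pH 8.0 Tris: 15 min room-temperature incubation, single ex/em pair (570/671 nm), response normalized to Alexa 647 equivalents.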
Rhodamine autofl: compound fluoresces in the rhodamine spectral region; 0.05% of 59,000 active; max dye-equivalent concentration, M; Rhodamine-region fluorescence, 547/598 nm, Tris buffer; active compounds read high; in the data active means max dye-equivalent concentration above about 11 nM; inconclusive means between about 1.1 nM and that limit
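Intrinsic compound fluorescence, ex 547 / em 598 nm, CCD imager. Tris 100 mM pH 8.0; 15 min RT. Output = rhodamine dye-equivalent concentration at each compound concentration.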
Of the large screens only hits and unclear results are named; the others gave an inactive call; ! = a repeat was not active. Unless noted, how the calls were made is not given here.

CC(C)[C@H]1C(=O)N2CCC[C@@H]2[C@]2(O)O[C@@](NC(=O)[C@H]3C=C4c5cccc6[nH]cc(c56)C[C@H]4N(C)C3)(C(C)C)C(=O)N12	Fluorescein autfl 2.7e-08M
CC1=C[C@@H]2c3cccc4[nH]cc(c34)C[C@H]2N(C)C1	Fluorescein autfl 5.9e-08M, A488 fluor inconclusive
N[C@@H](Cc1cc(O)c(O)cc1O)C(=O)O	none
Oc1ccc2c3c1O[C@@H]1c4[nH]c5c(c4C[C@@]4(O)[C@@H](C2)N(CC2CC2)CC[C@]314)C[C@]1(O)[C@@H]2Cc3ccc(O)c4c3[C@@]1(CCN2CC1CC1)[C@H]5O4	Fluorescein autfl inconclusive
N#CC(C#N)=Cc1cc(O)c(O)c(O)c1	Fluorescein autfl 4.4e-08M, A488 fluor inconclusive
CC(=O)[C@@H]1CC[C@H]2[C@H]3CC[C@H]4C[C@@H](O)CC[C@]4(C)[C@@H]3CC[C@]12C	Fluorescein autfl inconclusive
O=C(O)CN1CCN(CC(=O)O)CC(=O)[O][Hg][O]C(=O)C1	none
CC(C)[C@]1(NC(=O)[C@H]2C=C3c4cccc5[nH]cc(c45)C[C@H]3N(C)C2)O[C@@]2(O)[C@H]3CCCN3C(=O)[C@H](Cc3ccccc3)N2C1=O	Fluorescein autfl inconclusive
CC[C@H](CO)NC(=O)[C@H]1C=C2c3cccc4[nH]cc(c34)C[C@H]2N(C)C1	Fluorescein autfl inconclusive
CC[C@H](CO)NC(=O)[C@@H]1C=C2c3cccc4[nH]cc(c34)C[C@@H]2N(C)C1	Fluorescein autfl 2.7e-08M
N[C@]1(C(=O)O)CC[C@@H](C(=O)O)C1	Texas Red fluor inconclusive, Fluorescein autfl inconclusive
O=C(O)c1ccccc1-c1c2cc(Br)c(=O)cc-2oc2[c]([Hg])c(O)c(Br)cc12	Texas Red fluor 1.5e-08M, Resorufin fluor 2.9e-07M, Fluorescein autfl 1.7e-05M, A488 fluor 7.8e-07M, Rhodamine autofl 3.8e-07M
CCCCCCCCCCCCCC(=O)O[C@H]1[C@@H](C)[C@@]2(O)[C@@H](C=C(CO)C[C@]3(O)C(=O)C(C)=C[C@@H]23)C2C(C)(C)[C@]21OC(C)=O (some centres not stated)	none
CN1C[C@@H](CNC(=O)OCc2ccccc2)C[C@H]2c3cccc4c3c(cn4C)C[C@@H]21	Fluorescein autfl 3.9e-08M, A488 fluor inconclusive
CC(C)[C@@]1(NC(=O)[C@@H]2C[C@@H]3c4cccc5[nH]cc(c45)C[C@H]3N(C)C2)O[C@@]2(O)[C@@H]3CCCN3C(=O)[C@H](Cc3ccccc3)N2C1=O	Fluorescein autfl inconclusive
CC(=O)[C@@H]1CC[C@@H]2[C@H]3CC[C@H]4C[C@@H](O)CC[C@]4(C)[C@@H]3C(=O)C[C@]21C	Fluorescein autfl inconclusive
CN1C[C@H](CO)C=C2c3cccc4[nH]cc(c34)C[C@H]21	Fluorescein autfl 1.5e-08M
O=C(Cn1ncc2c3ccccc3n(Cc3cccc(Cl)c3)c2c1=O)N1CCC2(CC1)OCCO2	Texas Red fluor inconclusive, Fluorescein autfl 2.5e-08M, A488 fluor inconclusive
CC(C)[C@H]1C(=O)N2CCC[C@H]2[C@]2(O)O[C@](NC(=O)[C@@H]3C=C4c5cccc6[nH]cc(c56)C[C@H]4N(C)C3)(C(C)C)C(=O)N12	Fluorescein autfl 5.3e-08M, A488 fluor inconclusive
COc1ccc2c3c([nH]c2c1)C(C)=NCC3	Fluorescein autfl inconclusive
CCN(CC)C(=O)N[C@@H]1C[C@H]2c3cccc4[nH]cc(c34)C[C@@H]2N(C)C1	Fluorescein autfl inconclusive
CC1=NCCc2c1[nH]c1cc(O)ccc21	Fluorescein autfl 2.1e-07M, A488 fluor 4.5e-07M!, Rhodamine autofl inconclusive
CC(C)[C@@]1(NC(=O)[C@@H]2C=C3c4cccc5[nH]cc(c45)C[C@H]3N(C)C2)O[C@@]2(O)[C@@H]3CCCN3C(=O)[C@H](Cc3ccccc3)N2C1=O	Fluorescein autfl 3.8e-08M, A488 fluor inconclusive
N#C/C(=C\c1ccc(O)c(O)c1)C(N)=S	Texas Red fluor inconclusive, Fluorescein autfl 2.5e-08M

Screening results as filed in PubChem BioAssay.
